The values below come from PubChem BioAssay (Tox21).

Molecules are shown by their SMILES. Inconclusive results are not listed. A call without a number means that no potency is given here. A number with no mark means an inactive call. Activity calls are given as the source filed them. The call rests on the fitted dose curve; in most records, active means well fitted activation curve with a large enough effect in the repeat runs; inconclusive means weak or mixed curves; inactive means flat fitted curve, though single readings scatter.

A short description of the assay: A CellTox Green Cytotoxicity Assay to monitor cytotoxicity in HepG2 cells - 16 hour (AID 1224876). Further: nearly all actives have a fitted effect of over 45% in size. The following applies: CellTox Green fluorescence; series mostly up to 76.8 µM. The source says:
National Center for Advancing Translational Sciences [NCATS]
NIH Chemical Genomics Center [NCGC]
U.S. Environmental Protection Agency [EPA]
National Institutes of Environmental Health Sciences [NIEHS]
National Toxicology Program [NTP]
Cell-based models are critical for drug discovery. Determining the natural cytotoxic effects resulting from test compounds is an essential research activity. A CellTox Green Cytotoxicity Assay to monitor cytotoxicity in real time of continues cell culture during 40 hours of the compound treatment was used to screen Tox21 10K library compounds in HepG2 cells. CellTox Green Cytotoxicity Assay is a nonlytic, homogeneous, biofluorescent method to measure cytotoxicity in cell culture after experimental manipulation. The assay system uses a proprietary asymmetric cyanine dye that is excluded from viable cells but preferentially stains the dead cell's DNA. […] Viable cells produce no appreciable increases in fluorescence. Therefore, the fluorescence signal produced by the binding interaction with dead cell DNA is proportional to cytotoxicity.
The mixture of HepG2 cell suspension and reagents were dispensed at 600cells/6 ul/well in 1536-well tissue culture treated black solid bottom plates using a Multidrop dispenser. After the assay plates were incubated at a 37 C/5% CO2 incubator for 5 hours, 23 nL of compounds dissolved in DMSO, positive and negative controls was transferred to the assay plate by a pintool work station. The plates were incubated at 37 C for 40 hours. The fluorescence intensity were measured at 0h, 8h, 16h, 24h, 32h and 40h time points using ViewLux plate reader during compound treatment.
On to `CC1CCC(C(C)(C)S)C(=O)C1` (stereo not given), for which the Potency entry was “inactive”.
As to `CCCCCCCCCCCCCCCCI`, the cytotoxicity increase is -9.76% [at 15.8 µM].
`CCC1COC(=O)O1` (stereo not given): the Potency result was “inactive”.
On the same count and under the same terms, the entry for `OCCCCCCCl` is “inactive”.
Still for that read-out and setting: in the case of `Nc1ccc(S(=O)(=O)Nc2ccccn2)cc1` it was “inactive”.
Consider `CCCCCCCC/C=C\CCCCCCCC(=O)OC[C@@H](O)[C@H]1OC[C@H](O)[C@H]1O`, for which the Potency entry was “inactive”.
Same read-out and setting: the entry for `Nc1ccc(S(=O)(=O)NC(=O)c2ccccc2)cc1` is “inactive”; for `O=C(c1ccc2c(c1)C(=O)OC2=O)c1ccc2c(c1)C(=O)OC2=O` it is “inactive”; for `CCCCOC(=O)[C@@H](C)Oc1ccc(Oc2ccc(C(F)(F)F)cn2)cc1` it is “inactive”.
Still for that read-out and setting: the entry for `CCCCCCCCCCCCC` is “inactive”.
Same read-out and setting: the entry for `CCCCC[Si](OCC)(OCC)OCC` is “inactive”.
Take `FC(F)(F)/C(=N\OCC1OCCO1)c1ccc(Cl)cc1`: the Potency result was “inactive”.
The same measure, in the same setting: the entry for `c1ccccc1` is “inactive”; for `CCC1Nc2cc(Cl)c(S(N)(=O)=O)cc2S(=O)(=O)N1` (stereo not given) it is “inactive”; for `C=CCOc1cc(Cl)ccc1C(=O)NCCN(CC)CC` it is “inactive”.
Same read-out and setting: the entry for `Cc1ccc(S(=O)(=O)NC(=O)NC2CCCCCCC2)cc1` is “inactive”; for `CN(C)CCOCCN(C)CCO` it is “inactive”; for `O=C(O)c1c(Cl)ccc(Cl)c1Cl` it is “inactive”.
The same measure, in the same setting: the entry for `CC(=O)OC(C)c1ccccc1` (stereo not given) is “inactive”; for `Cc1ccccc1C` it is “inactive”.
Take `Nc1cc(C(=O)O)ccc1Cl`: the Potency result was “inactive”.
The same measure, in the same setting: the entry for `O=c1[nH]c(=O)c2ccccc2o1` is “inactive”; for `CC(C)(C)NCCO` it is “inactive”; for `O=C1OC(=O)c2ccccc21` it is “inactive”.
Turning to `Cc1ccc(C(=O)C(=O)O)cc1C`, the Potency entry was “inactive”.
Same read-out and setting: in the case of `CCCCCCCCCCC` it was “inactive”.
Still for that read-out and setting: the entry for `CC1(N)CCC(C(C)(C)N)CC1` (stereo not given) is “inactive”.
The same measure, in the same setting: the entry for `O=C1NC2NC(=O)NC2N1` (stereo not given) is “inactive”.
On to `Nc1ccc(C(=O)OCC(O)CO)cc1` (stereo not given), for which the Potency result is “inactive”.
Same read-out and setting: the entry for `FC(F)(F)c1ccc(Cl)cc1Cl` is “inactive”; for `O=c1cc(O)c(Cl)c[nH]1` it is “inactive”.
Still for that read-out and setting: the entry for `Nc1ccnc(=O)[nH]1` is “inactive”; for `CC(=O)/C=C/c1ccco1` it is “inactive”.
Regarding `O=S(=O)(O)SSS(=O)(=O)O`, the Potency entry was “inactive”.
On the same count and under the same terms, the entry for `CN[C@@H]1[C@@H](O)[C@@H](O[C@@H]2[C@H](O)[C@H](O[C@H]3OC(CN)=CC[C@H]3N)[C@@H](N)C[C@H]2N)OCC1(C)O` (stereo not given in full) is “inactive”.
In the case of `CC(=O)c1ccc2c(c1)CCCC2`, the Potency result is “inactive”.
Consider `OC(CCN1CCCCC1)(c1ccccc1)c1ccccc1`, for which the Potency entry was “inactive”.
The same measure, in the same setting: in the case of `C=C(C)C(=O)OC` it was “inactive”.
Turning to `CCN(CCC#N)c1ccccc1`, the Potency entry is “inactive”.
Still for that read-out and setting: the entry for `CC(=O)N(CC(O)CO)c1c(I)c(C(=O)NCC(O)CO)c(I)c(C(=O)NCC(O)CO)c1I` (stereo not given) is “inactive”.
